Test results: PubChem BioAssay (NCATS)
Inconclusive results are not listed. Entries that show only a call come without a potency. Active and inactive are the calls of the source. Calls follow the shape of the dose curve; as a rule, active = well fitted inhibition curve with a large enough effect; inconclusive = small, poorly fitted or top-dose-only effect; inactive = no such curve, though single readings can be large or run the other way. Where a SMILES comes first, the peptide text is derived from it. Bridges are numbered along the chain shown (N, C = ends). [ ]: non-standard residue; d: D form. The star is where a group is joined. X1 = CCC(C)C(N)C1=NC(C(=O)*)CS1; dOrn = NCCC[C@@H](N)C(=O)O

Assay: qHTS to identify inhibitors of the type 1 interferon - major histocompatibility complex class I in skeletal muscle: primary screen against the NCATS Mechanism Interrogation Plate v5.0 (MIPE) Libary (AID 1347411); also: nearly all actives have a fitted effect of over 65% in size
How it was run: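 HLA-B HiBit myoblasts, dexamethasone-free medium + 4 ng/ml IFN-b, 24 h compound, 11-pt 1:3 from 46 uM final. Readout: Nano-Glo HiBiT lytic luminescence after 10 min lysis, RT.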
Potency is read from the fitted curve at half-maximal effect.

CCCCC(=O)OCC(=O)[C@]1(O)Cc2c(O)c3c(c(O)c2[C@@H](O[C@H]2C[C@H](NC(=O)C(F)(F)F)[C@H](O)[C@H](C)O2)C1)C(=O)c1c(OC)cccc1C3=O
Potency: 10.4 µM (active)

OC[C@H]1O[C@@H](Oc2cc(O)cc(/C=C/c3ccc(O)cc3)c2)[C@H](O)[C@@H](O)[C@@H]1O
Potency: inactive

CC1(C)O[C@@H]2C[C@H]3[C@@H]4CCC5=CC(=O)C=C[C@]5(C)[C@H]4[C@@H](O)C[C@]3(C)[C@]2(C(=O)CO)O1
Potency: inactive

C[C@H]1CN(C[C@H](Cc2ccccc2)C(=O)NCC(=O)O)CC[C@@]1(C)c1cccc(O)c1
Potency: inactive

Cc1cc(C)cc(NC(=O)Cc2ccc(OC(C)(C)C(=O)O)cc2)c1
Potency: inactive

CC1=C(/C=C/C(C)=C/C=C/C(C)=C/C=C/C=C(C)/C=C/C=C(C)/C=C/C2=C(C)CCCC2(C)C)C(C)(C)CCC1
Potency: inactive

CN1CC[C@@H](NC(=O)Nc2ccc(C#N)cc2)C[C@@H]1c1nc2ccccc2[nH]1
Potency: inactive

Cc1c(-c2ccnn2C)cc(C(=O)NCc2ccc(S(C)(=O)=O)cn2)c(=O)n1-c1cccc(C(F)(F)F)c1
Potency: inactive

CCC(C)C(N)C1=NC(C(=O)N[C@@H](CC(C)C)C(=O)N[C@H](CCC(=O)O)C(=O)N[C@H](C(=O)N[C@H]2CCCCNC(=O)[C@H](CC(N)=O)NC(=O)[C@@H](CC(=O)O)NC(=O)[C@H](Cc3cnc[nH]3)NC(=O)[C@@H](Cc3ccccc3)NC(=O)[C@H]([C@@H](C)CC)NC(=O)[C@@H](CCCN)NC2=O)[C@@H](C)CC)CS1 (some centres not stated) (X1-L[dE]IK[dOrn]I[dF]H[dD]N; lactam 4-C)
Potency: inactive

O=c1ccn([C@@H]2O[C@H](CO)[C@@H](O)[C@H]2O)c(=O)[nH]1
Potency: inactive

CO[C@@H]1COCC[C@@H]1N[C@@H]1CC[C@@](C(=O)N2CCc3ncc(C(F)(F)F)cc3C2)(C(C)C)C1
Potency: inactive

Cc1nnc(C(C)C)n1C1CC2CCC(C1)N2CCC(NC(=O)C1CCC(F)(F)CC1)c1ccccc1 (configuration not stated)
Potency: inactive

CCNC(=O)CCC/C=C\C[C@@H]1[C@@H](/C=C/C(O)CCc2ccccc2)[C@@H](O)C[C@@H]1O (some centres not stated)
Potency: inactive

COc1ccc2cc(OCC3(C(=O)O)CN(C(=O)c4ccc(F)cc4)C3)ccc2c1
Potency: inactive

Cc1nn(C)c(COc2ccc(N3CCN(S(=O)(=O)N(C)C)CC3)cc2)c1-c1cccc2c(CCCOc3cccc4ccccc34)c(C(=O)O)n(CCN3CCOCC3)c12
Potency: inactive

CCCCN(CCCC)C(=O)CN1C[C@H](c2ccc3c(c2)OCO3)[C@@H](C(=O)O)[C@@H]1c1ccc(OC)cc1
Potency: inactive

Cc1cc(Nc2ncc(Cl)c(Nc3ccccc3S(=O)(=O)C(C)C)n2)c(OC(C)C)cc1C1CCNCC1
Potency: 20.8 µM (active)

Nc1ccn([C@@H]2C(F)=C(CO)[C@@H](O)[C@H]2O)c(=O)n1
Potency: inactive

CC(C)N(C[C@H]1O[C@@H](n2cnc3c(N)ncnc32)[C@H](O)[C@@H]1O)C1CC(CCc2nc3ccc(C(C)(C)C)cc3[nH]2)C1 (some centres not stated)
Potency: inactive

NC1CCC(N[C@@H]2C[C@H]2c2ccccc2)CC1 (some centres not stated)
Potency: inactive

CC(C)(O)CNc1nc(Nc2ccnc(C(F)(F)F)c2)nc(-c2cccc(C(F)(F)F)n2)n1
Potency: inactive

C[C@H]1[C@H](C)CC[C@]2(C(=O)O)CC[C@]3(C)C(=CC[C@@H]4[C@@]5(C)C[C@@H](O)[C@H](O)[C@@](C)(CO)[C@@H]5CC[C@]43C)[C@H]12
Potency: inactive
